Results from PubChem BioAssay (Tox21).
Records with an inconclusive call do not appear. Activity calls are given as the source filed them. Calls come from the whole dose curve; as a rule, active = well fitted cell-killing curve with a large enough effect in the repeat runs; inconclusive = weak or mixed curves, or effect the other way; inactive = no such curve, though single readings can be large or run the other way.

Test: qHTS assay to identify small molecule antagonists of the retinoid-related orphan receptor gamma (ROR-gamma) signaling pathway - cell viability counter screen (AID 1159520); note: nearly all actives have a fitted effect of over 50% in size
Settings: Tet-on RORgamma CHO cells viability, ATP luminescence, 16 h; series mostly up to 92.4 µM; activity, negative = cytotoxicity: at the top concentration
From the text: U.S. Tox21 Program National Center for Advancing Translational Sciences [NCATS] NIH Chemical Genomics Center [NCGC] U.S. Environmental Protection Agency [EPA] National Institutes of Environmental Health Sciences [NIEHS] National Toxicology Program [NTP] U.S. Food and Drug Administration [FDA] Tox21 Assay Overview: Nuclear steroid hormone receptors are involved in many biological processes including inflammatory responses, cell proliferation, and apoptosis. Environmental factors or compounds disrupting these nuclear receptor pathways and gene expression may promote susceptibility to immunotoxicants and autoimmune diseases. One important group of these expression factors are the retinoid-related orphan receptors. To assess compounds that may interfere with the retinoid-related orphan receptor gamma (ROR-gamma) transcription factor, a cell-based luciferase assay was used. The CHO cell-based assay utilizes a TET-inducible ROR expression factor and ROR response element-LUC reporter gene. Reporter gene activity was induced using Doxycycline Hyclate and measured after 16 hr incubation. Tet-on ROR gamma CHO cells were used to screen against the Tox21 10K compound library for cytotoxicity by measuring the viability of the cells based on the quantitation of the ATP.
Tox21 Assay Protocol Summary: Tet-on ROR gamma CHO cells were dispensed at 1,000 cells in 4 uL of culture medium per well into white wall/solid bottom 1536-well plates using a Multidrop Combi (Thermo Scientific, Waltham, MA) dispenser. Following incubation at 37 C and 5% CO2 for 4 hr, 23 nL of compounds dissolved in DMSO, positive controls or DMSO only were transferred by a Pintool station (Kalypsys, San Diego, CA) and after 2 hr incubation at 37 C, one ul of 1 uM (final concentration) of Doxycycline Hyclate was added to all the wells by using a Flying Reagent Dispenser (FRD) (Aurora Discovery, San Diego, CA). After 16 hr incubation at 37 C and 5% CO2, 5 uL of CellTiter-Glo reagent (Promega Corporation, Madison, WI) was added to each assay plate using FRD. After 30 min incubation at room temperature, luminescence was quantified on a ViewLux plate reader (Perkin Elmer, Waltham, MA).
% is set by controls: 0 for no effect and ±100 for the full control effect.

Row | Structure (SMILES) | activity, negative = cytotoxicity
1 | CCCCN(CCC(=O)OCC)C(C)=O | 4.09% (inactive)
2 | NS(=O)(=O)Cc1noc2ccccc12 | 6.56% [at 42.5 µM] (inactive)
3 | Cc1ccnc(NS(=O)(=O)c2ccc(N)cc2)n1 | 0.504% [at 42.5 µM] (inactive)
4 | CC(=O)N1C[C@H](O)C[C@H]1C(=O)O | 0.162% [at 42.5 µM] (inactive)
5 | Cc1ccc(C(=O)c2ccccc2)cc1 | -0.258% (inactive)
6 | C=CC(=O)OCCCl | 0.75% (inactive)
7 | C[N+](C)(C)CCCCCCCCCC[N+](C)(C)C | 0.384% [at 42.5 µM] (inactive)
8 | NC(=O)Cc1cccc2ccccc12 | -7.93% (inactive)
9 | CC12CCC(C(=O)C1=O)C2(C)C (stereo not given) | 3.91% (inactive)
10 | Nc1ccn([C@@H]2O[C@H](CO)[C@@H](O)C2O)c(=O)n1 (stereo not given in full) | 5.79% (inactive)
11 | CNCC(O)c1ccc(O)c(O)c1 (stereo not given) | 2.14% [at 42.5 µM] (inactive)
12 | CC(C)CC(C)(N)C#N (stereo not given) | -0.391% (inactive)
13 | O=C1NC(=O)C2CC=CCC12 (stereo not given) | 2.84% (inactive)
14 | O=C(CO)[C@@H](O)[C@H](O)[C@H](O)CO | 0.901% (inactive)
15 | CCCCCCCCCCCCSC | 1.62% (inactive)
16 | C=CCCCCCCCCC(=O)OCC | 1.02% (inactive)
17 | CC(=O)N[C@H]1[C@H]([C@H](O)[C@H](O)CO)OC(C(=O)O)=C[C@@H]1N=C(N)N | 5.35% [at 42.5 µM] (inactive)
18 | O=CN(CCO)CCO | 2% (inactive)
19 | CCN(CC#N)c1cccc(C)c1 | 1.51% (inactive)
20 | [K+] | 2.36% (inactive)

Row | Structure (SMILES) | activity, negative = cytotoxicity
21 | O=[N+]([O-])c1ccc(/C=N\O)o1 | -0.0632% [at 42.5 µM] (inactive)
22 | CCCC(C)C(=O)OCC (stereo not given) | 10.7% (inactive)
23 | C=C(C)C(=O)OCC(O)CO (stereo not given) | -2.24% [at 42.5 µM] (inactive)
24 | C=CCOCC(O)CO (stereo not given) | 7.9% (inactive)
25 | NC(=O)NC1N=C([O][Al])NC1=O (stereo not given) | 1.18% [at 42.5 µM] (inactive)
26 | COCCOCC(OC)OC | -0.591% [at 42.5 µM] (inactive)
27 | CCOc1c(N2CCOCC2)cnn(C)c1=O | 10.8% [at 42.5 µM] (inactive)
28 | CO[C@@]1(NC(=O)CSC[C@@H](N)C(=O)O)C(=O)N2C(C(=O)O)=C(CSc3nnnn3C)CS[C@@H]21 | 6.18% [at 42.5 µM] (inactive)
29 | O=S(=O)(O)c1cc(O)c(O)c(S(=O)(=O)O)c1 | 5.22% (inactive)
30 | Cc1ncc(COP(=O)(O)O)c(C=O)c1O | 6.17% [at 42.5 µM] (inactive)
31 | CN1CC(=O)N/C1=N/C(=O)Nc1cccc(Cl)c1 | 2.17% [at 42.5 µM] (inactive)
32 | C1CCC2=NCCCN2CC1 | -6.02% (inactive)
33 | COc1ccnc(CS(=O)c2nc3cc(OC(F)F)ccc3[nH]2)c1OC (stereo not given) | 7.18% (inactive)
34 | Cc1nc(C2CCCCC2)c(-c2ccc(S(N)(=O)=O)c(F)c2)o1 | -6.21% [at 42.5 µM] (inactive)
35 | CCC(=O)OCc1ccccc1 | -0.251% (inactive)
36 | CC(=O)C1CCCCC1=O (stereo not given) | 1.66% (inactive)
37 | CCCc1ncc(C[n+]2ccccc2C)c(N)n1 | -1.03% [at 42.5 µM] (inactive)
38 | N[C@H](C(=O)O)[C@@H](O)c1ccc(O)c(O)c1 | 1.53% [at 42.5 µM] (inactive)
39 | CN(C)CCCN(C)CCCN(C)C | 1.42% (inactive)
40 | CC(C)C(=O)OC(=O)C(C)C | -15.7% (inactive)
